This note sets out measurements from PubChem BioAssay (Tox21).

Results filed as inconclusive are left out. A call without a number means that no potency is given here. The source made the active and inactive calls. Calls follow the shape of the dose curve; as a rule, active = well fitted activation curve with a large enough effect in the signal ratio in the repeat runs (not every such curve was filed as active); inconclusive = weak or mixed curves, or effect the other way; inactive = no such curve, though single readings can be large or run the other way; the % refers to the signal ratio.

Sequence of Glucocorticoid receptor (Homo sapiens) (P04150 whole entry, looked up): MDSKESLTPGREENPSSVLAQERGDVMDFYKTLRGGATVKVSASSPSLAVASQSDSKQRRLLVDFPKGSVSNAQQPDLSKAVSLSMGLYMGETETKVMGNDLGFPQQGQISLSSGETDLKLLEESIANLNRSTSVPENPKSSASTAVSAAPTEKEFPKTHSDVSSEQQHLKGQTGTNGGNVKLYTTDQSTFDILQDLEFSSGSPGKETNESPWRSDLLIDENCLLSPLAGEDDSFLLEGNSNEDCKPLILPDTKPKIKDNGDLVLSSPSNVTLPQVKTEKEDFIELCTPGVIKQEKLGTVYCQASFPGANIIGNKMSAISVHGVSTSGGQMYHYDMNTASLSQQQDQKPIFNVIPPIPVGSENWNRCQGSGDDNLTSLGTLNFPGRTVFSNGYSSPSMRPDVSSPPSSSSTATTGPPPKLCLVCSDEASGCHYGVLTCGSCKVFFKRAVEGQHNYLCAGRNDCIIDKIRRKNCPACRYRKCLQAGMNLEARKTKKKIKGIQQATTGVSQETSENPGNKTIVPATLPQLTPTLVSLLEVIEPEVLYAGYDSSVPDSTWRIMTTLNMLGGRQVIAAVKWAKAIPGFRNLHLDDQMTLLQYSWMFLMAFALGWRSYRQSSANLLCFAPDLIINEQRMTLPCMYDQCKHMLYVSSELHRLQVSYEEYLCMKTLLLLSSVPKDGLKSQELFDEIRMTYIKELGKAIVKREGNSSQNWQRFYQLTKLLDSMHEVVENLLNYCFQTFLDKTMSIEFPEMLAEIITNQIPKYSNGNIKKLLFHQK

This experiment addresses Glucocorticoid receptor (Homo sapiens) (UniProt P04150). The experiment can be described thus: qHTS assay to identify small molecule agonists of the glucocorticoid receptor (GR) signaling pathway (AID 720691). To be noted: GR-bla HeLa, beta-lactamase reporter ratio, 18 h; series mostly up to 62.4 µM; activation: at the top concentration. The source says: U.S. Tox21 Program National Center for Advancing Translational Sciences [NCATS] NIH Chemical Genomics Center [NCGC] U.S. Environmental Protection Agency [EPA] National Institutes of Environmental Health Sciences [NIEHS] National Toxicology Program [NTP] U.S. Food and Drug Administration [FDA] Tox21 Assay Overview: The Glucocorticoid receptor (GR) is one of the members of the nuclear receptor family of ligand-dependent transcription factors. GR plays a critical role in carbohydrate, protein and lipid metabolisms and programmed cell death. CellSensor GR-bla HeLa cell line (Invitrogen) contains a beta-lactamase reporter gene under the control of the glucocorticoid response element stably integrated into HeLa cells, a cervical cancer cell line that expresses glucocorticoid receptor. The activation of the reporter gene under culture conditions can be detected by fluorescence intensity. This cell line has been used to screen the Tox21 10K compound library and to identify the compounds that activate the GR signaling.
Tox21 Assay Protocol Summary: The GR-bla HeLa cells were dispensed at 1500 cells/6 ul/well in 1536-well black wall/clear bottom plates using a Multidrop Combi (ThermoFisher Scientific, Waltham, MA) dispenser. After the assay plates were incubated at a 37 C/5% CO2 incubator for 4 hours, 23 nL of compounds dissolved in DMSO, positive controls or DMSO only was transferred to the assay plate by a pintool station (Kalypsys, San Diego, CA). The plates were incubated at 37 C for 18 hours. After 1 uL of LiveBLAzerTM B/G FRET substrate was added using a Flying Reagent Dispenser (Aurora Discovery, San Diego, CA), the plates were incubated at room temperature for 2 hours, and fluorescence intensity was measured by an Envision plate reader (PerkinElmer, Shelton, CT).
Background: Quantitative high-throughput screening tests each substance at several concentrations.
In the case of `NC(=O)OCC(COC(N)=O)c1ccccc1`, the Potency entry is “inactive”. For the molecule `CC(C)=CCC/C(C)=C/CO`, the Potency entry was “inactive”.

Regarding `O=C(O)CCCCC1CCSS1` (stereo not given), the Potency entry was “inactive”.

As to `NC(=O)NO`, the Potency result was “inactive”. On the same count and under the same terms, with `CCCCCCCC(=O)OCC(O)CO` (stereo not given) the entry was “inactive”; with `COC(=O)c1ccc(O)cc1`, “inactive”; with `Cc1cnc(NC(=O)C2=C(O)c3ccccc3S(=O)(=O)N2C)s1`, “inactive”.

On to `CC(=O)c1ccc(S(=O)(=O)NC(=O)NC2CCCCC2)cc1`, for which the Potency result was “inactive”. `COc1cc2c(c(OC)c1OC)-c1ccc(OC)c(=O)cc1[C@@H](NC(C)=O)CC2`: the Potency result was “inactive”. `NC(=O)N/N=C/c1ccc([N+](=O)[O-])o1`: the Potency entry was “inactive”. On the same count and under the same terms, the result for `COc1ccc(O)cc1` reads “inactive”. For `CCN1CCCC1=O`, the Potency result was “inactive”. On the same count and under the same terms, the result for `C=C(C)OC(C)=O` reads “inactive”; that for `NC(N)=NC(N)=NCCc1ccccc1`, “inactive”; that for `Cc1cccc(Nc2cc(Cl)nc(SCC(=O)O)n2)c1C`, “inactive”. `COC1=CC(=O)C[C@@H](C)[C@]12Oc1c(Cl)c(OC)cc(OC)c1C2=O`: the Potency result is “inactive”. With `CCOCCO`, the Potency entry is “inactive”. Regarding `C#C[C@]1(O)CC[C@H]2[C@@H]3CCC4=CC(=O)CC[C@@H]4[C@H]3CC[C@@]21CC`, the “activation” value was -11.4% (inactive). For the molecule `C[C@]12CC[C@@H]3c4ccc(O)cc4C[C@@H](CCCCCCCCCS(=O)CCCC(F)(F)C(F)(F)F)[C@H]3[C@@H]1CC[C@@H]2O` (stereo not given in full), the Potency result is “inactive”. Turning to `CCCCCCCCCCCCCC(=O)OC(C)C`, the Potency entry is “inactive”. Same read-out and setting: the result for `CCCCOCCOCCOC(C)=O` reads “inactive”; that for `OCCCc1ccccc1`, “inactive”. The same measure, in the same setting: the result for `c1ccc2[nH]c(-c3cscn3)nc2c1` reads “inactive”. The same measure, in the same setting: with `O=C(O)CN(CC(=O)O)CC(=O)O` the entry was “inactive”; with `NC(=O)c1ccc([N+](=O)[O-])cc1Cl`, “inactive”.

Consider `CC(O)COc1ccccc1` (stereo not given), for which the Potency entry is “inactive”.

With `CC(=O)Oc1ccccc1C(=O)O`, the Potency entry is “inactive”. As for `CCCCOCCOCCSC#N`, the Potency result is “inactive”. Take `CCCCOC(=O)CCCCCCCCC(=O)OCCCC`: the “activation” value is -0.176% (inactive).

For `COC(=O)c1ccc(C=O)cc1`, the Potency entry was “inactive”. Turning to `CCc1cc(C(N)=S)ccn1`, the Potency entry was “inactive”. Same read-out and setting: the result for `Oc1cccc(O)c1` reads “inactive”; that for `COCC(C)N` (stereo not given), “inactive”. The same measure, in the same setting: the result for `N[C@@H](Cc1c[nH]c2ccccc12)C(=O)O` reads “inactive”; that for `CC(=O)CCC(C)C`, “inactive”; that for `O=c1c(-c2ccc(O)cc2)coc2cc(O)cc(O)c12`, “inactive”.

`CC(C)Cc1ccc(C(C)C(=O)O)cc1` (stereo not given): the Potency result was “inactive”.

Take `CC1=NN(c2ccccc2)C(=O)C1`: the Potency result is “inactive”. On the same count and under the same terms, the result for `Cc1c(N(C)CS(=O)(=O)O)c(=O)n(-c2ccccc2)n1C` reads “inactive”; that for `CCOC(=O)C(C)(C)Oc1ccc(Cl)cc1`, “inactive”.
